Screening data (PubChem)
Most compounds without a hit are left out; they make up all but 1.6% or so of the library.
KCNQ2 block: rat KCNQ2 potassium channel inhibitors, primary screen, cell-based, CHO-K1, FluxOR thallium flux, B-score. AID 2156, 2009. 1.1% of 310,000 active. 20 min; hits give low values. Potassium voltage-gated channel subfamily KQT member 2 (Rattus norvegicus), O88943. B-score at 10 µM;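 active = fluorescence ratio B-score at most minus 3 library SDs, with starting brightness B-score within 2 library SDs, cut at about -5.5 in these data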
Target sequence (O88943 whole entry, looked up): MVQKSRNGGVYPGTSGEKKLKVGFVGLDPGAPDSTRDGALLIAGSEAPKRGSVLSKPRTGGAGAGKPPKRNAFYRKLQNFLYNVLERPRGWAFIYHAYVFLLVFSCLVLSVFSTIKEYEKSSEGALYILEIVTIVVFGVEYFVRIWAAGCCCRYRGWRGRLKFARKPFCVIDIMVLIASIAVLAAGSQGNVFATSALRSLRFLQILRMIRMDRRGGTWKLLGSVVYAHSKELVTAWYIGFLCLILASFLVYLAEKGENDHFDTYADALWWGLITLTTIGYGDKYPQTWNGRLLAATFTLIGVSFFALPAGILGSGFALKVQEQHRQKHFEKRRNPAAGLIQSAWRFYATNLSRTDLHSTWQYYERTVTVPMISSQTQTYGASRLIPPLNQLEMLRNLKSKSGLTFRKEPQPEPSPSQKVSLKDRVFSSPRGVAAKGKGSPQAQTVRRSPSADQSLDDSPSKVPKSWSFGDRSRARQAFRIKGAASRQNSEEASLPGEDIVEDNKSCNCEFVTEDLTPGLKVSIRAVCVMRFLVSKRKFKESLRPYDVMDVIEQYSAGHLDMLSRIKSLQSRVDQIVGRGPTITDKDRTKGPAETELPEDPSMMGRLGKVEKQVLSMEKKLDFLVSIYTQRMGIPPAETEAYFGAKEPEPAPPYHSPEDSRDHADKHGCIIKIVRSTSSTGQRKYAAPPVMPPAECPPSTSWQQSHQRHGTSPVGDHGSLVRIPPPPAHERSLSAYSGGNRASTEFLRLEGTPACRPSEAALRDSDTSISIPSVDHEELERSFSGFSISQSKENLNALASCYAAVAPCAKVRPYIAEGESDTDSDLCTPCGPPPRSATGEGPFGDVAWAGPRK
KCNQ2 pot: potentiators of rat KCNQ2 potassium channel. Potassium voltage-gated channel subfamily KQT member 2 (Rattus norvegicus), O88943. CHO-K1 KCNQ2, FluxOR thallium flux fluorescence; hits give high values. B-score at 10 µM. 0.54% of 310,000 active;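 active = fluorescence ratio B-score at least 3 SD of library B-scores, with initial fluorescence B-score within 3 of them, cut at about 5.3 in these data; same plate scores as AID 2156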;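 also: B-score of peak minus minimum over baseline fluorescence ratio after K+ and Tl+ stimulus; positive B-score means potentiation of KCNQ2 with more thallium influx and brighter signal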
Of the large screens only hits and unclear results are named; the others gave an inactive call.

O=C(CNC1CCCCC1)Nc1cccc(C(F)(F)F)c1	none (no result: KCNQ2 pot)
Cn1nccc1C(=O)NC1CCCc2c1cnn2-c1ccc(C(C)(C)C)cc1 (configuration not stated)	none (no result: KCNQ2 pot)
CN(C)C(=O)c1cn(-c2ccccc2)nc1-c1cccs1	none
CC(C)C(NC(=O)c1c(F)cccc1F)C(=O)NCCc1ccc(S(N)(=O)=O)cc1 (configuration not stated)	none
CCCC(=O)NCc1ccccc1Cl	none (no result: KCNQ2 pot)
O=C(c1ccccc1)c1sc(N2CCCCCC2)nc1-c1ccccc1	KCNQ2 block -6.17
COc1ccc(S(=O)(=O)N2CCCC(C(=O)N3CCN(C)CC3)C2)cc1Cl (configuration not stated)	none (no result: KCNQ2 pot)
CCOc1ccc(C(=O)N2CCN(Cc3ccccc3)CC2)cc1OCC	none (no result: KCNQ2 pot)
CCN1C(=O)c2ccccc2Sc2ccc(C(=O)NCCCN(CC(C)C)CC(C)C)cc21	none (no result: KCNQ2 pot)
CC(=O)c1ccc(N(C(=O)CNC(=O)c2cccs2)C(C(=O)NCC2CCCO2)c2ccccc2)cc1 (configuration not stated)	none
O=C(Sc1cccc2cccnc12)c1ccccc1Br	KCNQ2 block -6.18
O=C(Nc1nnc(-c2ccc(F)cc2)o1)c1cc(Cl)sc1Cl	KCNQ2 pot 16
CCCn1c(O)c(N=NC(=O)c2cccnc2)c2cc(Br)ccc21	none (no result: KCNQ2 pot)
Cc1ccc(S(=O)(=O)N2CC(C)C(=O)CC2C)cc1 (configuration not stated)	none
CCOC(=O)C1=C(c2ccccc2)NC(N)=NC1c1ccc(OCc2ccc(Cl)cc2)c(OC)c1 (configuration not stated)	KCNQ2 block -6.2
Cc1nn(CC(=O)NCCC2=CCCCC2)c(C)c1[N+](=O)[O-]	none
O=C(CSc1cccc(C(F)(F)F)c1)NCc1ccccc1	KCNQ2 pot 16
Cc1sc2nc(SCC(=O)N(C)c3ccccc3)n(C)c(=O)c2c1C	none (no result: KCNQ2 pot)
CC(C)(Cc1ccccc1)/[N+]([O-])=C\c1ccc(C(F)(F)F)cc1	none (no result: KCNQ2 pot)
O=C(NCc1ccccc1)C(=O)Nc1nc(C23CC4CC(CC(C4)C2)C3)cs1	KCNQ2 pot 5.5
O=C(CCC1CCCCC1)Nc1ccccc1O	none
Cc1sc2nc(-c3ccncc3)[nH]c(=O)c2c1-c1ccccc1	none
O=C(COC(=O)/C=C/c1ccccc1Cl)NCCNC(=O)COC(=O)/C=C/c1ccccc1Cl	none
O=C1OC(c2ccccc2)=NC12CC2c1ccc(Cl)cc1 (configuration not stated)	none (no result: KCNQ2 pot)
Cc1ccc2c(c1)N(CC(=O)N1CCCCC1)C(=O)C(C)O2 (configuration not stated)	none (no result: KCNQ2 pot)
COc1cc(OC)c(NC(=O)Cn2cnc3sc(C)c(S(=O)(=O)N4CCOCC4)c3c2=O)cc1Cl	none (no result: KCNQ2 pot)
CCOC(=O)c1nnc(-c2ccc(C)cc2)nc1Oc1ccc(Cl)cc1Cl	KCNQ2 block -6
CCN(CC(=O)Nc1c(F)cccc1F)C(=O)CSc1nc(C)cc(C)n1	none
C/C(=N\NC(=O)c1ccoc1C)c1cccc2ccccc12	KCNQ2 pot 12
COC(=O)Cc1ccc(NC(=S)N2CCCC(CO)C2)cc1 (configuration not stated)	none
O=C(NCc1c[nH]c2ccccc12)c1ccccc1	none (no result: KCNQ2 pot)
Cc1cccc(COCCN2CCN(S(=O)(=O)c3ccccc3)CCC2=O)c1	none (no result: KCNQ2 pot)
CCn1c(=O)c2cc(C(=O)N(C)c3ccc(OC)cc3OC)sc2c2ccccc21	none (no result: KCNQ2 pot)
Cn1c(=O)c(/C=C/c2ccc(F)cc2)nc2ccccc21	KCNQ2 block -5.88
COc1ccc(NC(=O)CN(c2ccc(OC)c(Cl)c2)S(=O)(=O)c2ccccc2)c(OC)c1	none (no result: KCNQ2 pot)
CC(C)(C)C(Cn1ccnc1)NC(=O)c1ccc2nc(C3CC3)oc2c1 (configuration not stated)	none (no result: KCNQ2 pot)
Cc1ccc(S(=O)(=O)NCC(=O)N(c2ccccc2)C(C(=O)NCc2ccccc2)c2ccco2)cc1 (configuration not stated)	KCNQ2 block -6.89
COc1ccc(NC(=O)c2c(NC(=O)CNCc3ccco3)sc3c2CCC3)cc1	none (no result: KCNQ2 pot)
COc1cc(CNCc2ccccn2)ccc1OCc1ccc(Cl)c(Cl)c1	KCNQ2 block -5.9
Cc1ccc(C)c(N2CC(C(=O)O)CC2=O)c1 (configuration not stated)	none
COc1ccc(C(=O)N/C(=C\c2ccccc2)C(=O)Nc2ccc(C(=O)O)cc2)cc1	none
O=c1c2ccccc2c(C=NC2CCS(=O)(=O)C2)c(O)n1-c1ccccc1 (configuration not stated)	none
O=C(Nc1ccc2c(c1)N(S(=O)(=O)c1cccs1)CCC2)c1c(F)cccc1Cl	KCNQ2 block -6.4
CCN(C(=O)COC(=O)CCc1c[nH]c2ccccc12)c1c(N)n(Cc2ccccc2)c(=O)[nH]c1=O	none
COCCCC1CCN(C(=O)c2cc(COc3ccc(C)nc3)on2)CC1	none
CC(=O)Nc1ccc(S(=O)(=O)Nc2ccccc2C(=O)N2CCCCCC2)cc1	none (no result: KCNQ2 pot)
COc1ccc([C@H]2[C@H](C(=O)C(C)(C)C)N3N=Cc4ccccc4C3[C@]23N=C(c2ccccc2)OC3=O)cc1 (some centres not stated)	KCNQ2 block -9.49
CCC(=O)c1ccc(OCC(O)CNC2CCCC2)cc1 (configuration not stated)	none (no result: KCNQ2 pot)
O=C(Nc1ccccc1O)c1c(O)c2c([nH]c1=O)CCCC2	none
Cc1nc(C)c(-c2ccc(SCC(=O)Nc3cccc(Cl)c3C)nn2)s1	none
COC(=O)c1cc(CNC(=O)Cc2ccsc2)ccc1OC	none
Cc1ccc(SCc2nc(N)nc(Nc3ccccc3C)n2)c(C)c1	none
Nc1cccnc1Oc1ccc(F)cc1	none
COc1ccc(CC(=O)Nc2ccccc2N2CCOCC2)cc1OC	none
Nc1[nH]n2c(=O)cc(-c3ccccc3)nc2c1N=Nc1ccc(S(N)(=O)=O)cc1	none
CCCc1cc(=O)oc2cc(C)cc(OC(C)C(=O)NCc3ccccn3)c12 (configuration not stated)	none (no result: KCNQ2 pot)
Cc1ccccc1NC(=O)COc1ccccc1C	none (no result: KCNQ2 pot)
CCc1ccc(O)c(N=Cc2ccccc2O)c1	none (no result: KCNQ2 pot)
CN1CCOc2ccc(S(=O)(=O)NCCc3ccc(Cl)cc3)cc21	KCNQ2 block -6.7
O=C(CNC(c1ccccc1)c1ccccc1)Nc1ccccc1-c1ccccc1	KCNQ2 block -6.3
O=C(CCC(=O)c1cccs1)NCc1cccc(Cl)c1	KCNQ2 block -6.3
O=C(CSc1nc(N2CCCCC2)nc(N2CCCCC2)n1)N1CCN(c2ccccc2)CC1	KCNQ2 pot 19
CC1=CC(C)(C)N(C(=O)CCl)c2cc(C)ccc21	none (no result: KCNQ2 pot)
CCN=C(NCC)SC1CC(=O)N(c2cccc(OC)c2)C1=O (configuration not stated)	KCNQ2 block -5.8
CCn1c(SCC(=O)Nc2ccc3c(c2)OCO3)nnc1C(C)C	none (no result: KCNQ2 pot)
CCC(C)(C)c1ccc(OC(=O)c2cccnc2Cl)cc1	none (no result: KCNQ2 pot)
Cc1ccc(-c2cc(C(=O)N3CCCC3)c3ccccc3n2)s1	KCNQ2 block -5.9
COc1ccc(C(CC(=O)O)NS(=O)(=O)c2ccc3c(c2)N(C(C)=O)CC(C)O3)cc1 (configuration not stated)	none
COC(=O)c1ccc(CNC(=O)c2c3c(nc4ccccc24)CCN(Cc2ccccc2)C3)cc1	KCNQ2 block -6.18
CCOc1ccccc1C(=O)Nc1ccccc1C(N)=O	none
O=C(CCCc1nc(-c2ccc(Cl)cc2)no1)NC1CCCC1	none
CCOc1ccccc1-c1ccc(C(=O)NCc2ccccc2)o1	KCNQ2 block -5.75
